Reference: PubChem BioAssay AID1159580 (chemical genetic matrix, 2015)
The whole screen tested about 5,500 compounds, of which about 2,000 (36%) were called active. Inconclusive results (about 18%) are left out. Rule as the data show it: active = normalized growth mostly below about 0.91 (no sharp cut-off); inconclusive = no clear call, values can overlap the other calls; inactive = mostly above about 0.92. The list shows a part of the results.

Experiment: chemical genetic growth profiling, strain panel (AID 1159580);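 also: tested at 20 µM; growth read once vehicle control cultures reached saturation at 30 °C; 1 = growth at the plate median or of vehicle wells; lower values mean less growth of the strain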
Conditions: S. cerevisiae deletion strains, growth OD
[1] = locus YAL040C, strain CLN3, hits give low values
[2] = locus YCL061C, strain MRC1 (second series), hits give low values
[3] = locus YDR150W, strain NUM1, hits give low values
[4] = locus YDR363W, strain ESC2, hits give low values
[5] = locus YER002W, strain NOP16, hits give low values
[6] = locus YGR078C, strain PAC10, hits give low values
[7] = locus YGR229C, strain SMI1, hits give low values
[8] = locus YJR075W, strain HOC1, hits give low values
[9] = locus YMR263W, strain SAP30, hits give low values
[10] = locus YMR307W, strain GAS1, hits give low values
[11] = locus YNL128W, strain TEP1, hits give low values
[12] = locus YNL153C, strain GIM3, hits give low values
[13] = locus YNL175C, strain NOP13, hits give low values
[14] = locus YNL197C, strain WHI3, hits give low values
[15] = locus YNL224C, strain SQS1, hits give low values
[16] = locus YOR083W, strain WHI5 (second series), hits give low values
[17] = locus YPL055C, strain LGE1, hits give low values
[18] = locus YPL241C, strain CIN2, hits give low values
[19] = locus YAR019C, strain CDC15, hits give low values
[20] = locus YBL105C, strain PKC1, hits give low values
[21] = locus YBR135W, strain CKS1, hits give low values
[22] = locus YBR136W, strain MEC1, hits give low values
[23] = locus YBR160W, strain CDC28, hits give low values
[24] = locus YDL017W, strain CDC7, hits give low values
[25] = locus YDL028C, strain MPS1, hits give low values
[26] = locus YDL101C, strain DUN1, hits give low values
[27] = locus YDL108W, strain KIN28, hits give low values
[28] = locus YDL132W, strain cdc53, hits give low values
[29] = locus YDL214C, strain PRR2, hits give low values
[30] = locus YDR052C, strain DBF4, hits give low values
[31] = locus YDR054C, strain cdc34, hits give low values
[32] = locus YDR226W, strain ADK1, hits give low values
[33] = locus YDR477W, strain SNF1, hits give low values
[34] = locus YER123W, strain YCK3, hits give low values
[35] = locus YER133W, strain GLC7, hits give low values
[36] = locus YFL009W, strain cdc4, hits give low values
[37] = locus YFL029C, strain CAK1, hits give low values
[38] = locus YFR003C, strain YPI1, hits give low values
[39] = locus YFR019W, strain FAB1, hits give low values
[40] = locus YFR028C, strain CDC14, hits give low values
[41] = locus YGR040W, strain KSS1, hits give low values
[42] = locus YGR052W, strain FMP48, hits give low values
[43] = locus YGR092W, strain DBF2, hits give low values
[44] = locus YHR030C, strain SLT2, hits give low values
[45] = locus YHR079C, strain IRE1, hits give low values
[46] = locus YHR082C, strain KSP1, hits give low values
[47] = locus YHR205W, strain SCH9, hits give low values
[48] = locus YIL147C, strain SLN1, hits give low values
[49] = locus YJL095W, strain BCK1, hits give low values
[50] = locus YJL128C, strain PBS2, hits give low values
[51] = locus YJL157C, strain FAR1, hits give low values
[52] = locus YJR016C, strain ILV3, hits give low values
[53] = locus YJR066W, strain TOR1 (second series), hits give low values
[54] = locus YJR066W, strain TOR1, hits give low values
[55] = locus YKL048C, strain ELM1, hits give low values
[56] = locus YKL067W, strain YNK1, hits give low values
[57] = locus YKL101W, strain HSL1, hits give low values
[58] = locus YKL193C, strain SDS22, hits give low values
[59] = locus YKL203C, strain TOR2, hits give low values
[60] = locus YLR113W, strain HOG1, hits give low values
[61] = locus YLR133W, strain CKI1, hits give low values
[62] = locus YLR403W, strain SFP1, hits give low values
[63] = locus YML070W, strain DAK1, hits give low values
[64] = locus YMR001C, strain CDC5, hits give low values
[65] = locus YMR205C, strain PFK2 (second series), hits give low values
[66] = locus YMR277W, strain FCP1, hits give low values
[67] = locus YNL006W, strain LST8, hits give low values
[68] = locus YNL020C, strain ARK1, hits give low values
[69] = locus YNL161W, strain CBK1, hits give low values
[70] = locus YNL183C, strain NPR1, hits give low values
[71] = locus YNL207W, strain RIO2, hits give low values
[72] = locus YNL222W, strain SSU72, hits give low values
[73] = locus YNL307C, strain MCK1 (second series), hits give low values
[74] = locus YOL078W, strain AVO1, hits give low values
[75] = locus YOL136C, strain PFK27, hits give low values
[76] = locus YOR061W, strain CKA2, hits give low values
[77] = locus YOR119C, strain RIO1, hits give low values
[78] = locus YOR231W, strain MKK1, hits give low values
[79] = locus YOR329C, strain SCD5, hits give low values
[80] = locus YPL031C, strain PHO85, hits give low values
[81] = locus YPL153C, strain RAD53, hits give low values
[82] = locus YPL204W, strain HRR25, hits give low values
[83] = locus YPL209C, strain IPL1, hits give low values
[84] = locus YPL256C, strain CLN2, hits give low values
[85] = locus YPR025C, strain CCL1, hits give low values
[86] = locus YPR106W, strain ISR1, hits give low values
[87] = locus YPR111W, strain DBF20, hits give low values
[88] = strain NNK1, hits give low values
[89] = strain TSCII, hits give low values
[90] = locus YNL322C, strain KRE1, hits give low values

Measured: normalized growth

CCN(CC)CCOC(=O)c1cc(Cl)c(N)cc1OC
inactive: [1] 0.981 | [2] 1.01 | [3] 1 | [4] 1 | [5] 1.02 | [6] 1.01 | [7] 1.01 | [8] 1.01 | [9] 1 | [10] 1 | [11] 1 | [12] 1 | [13] 1 | [14] 1.01 | [15] 1 | [16] 1.01 | [17] 0.954 | [18] 1

COc1cc(Cl)ccc1N/N=C(/C#N)C(N)=O
active: [19] 0.106 | [20] 0.0965 | [21] 0.109 | [22] 0.104 | [23] 0.104 | [24] 0.0952 | [25] 0.111 | [26] 0.124 | [27] 0.114 | [28] 0.102 | [29] 0.116 | [30] 0.0987 | [31] 0.104 | [32] 0.103 | [33] 0.115 | [34] 0.112 | [35] 0.12 | [36] 0.109 | [37] 0.109 | [38] 0.0947 | [39] 0.112 | [40] 0.106 | [41] 0.112 | [42] 0.153 | [43] 0.11 | [44] 0.194 | [45] 0.214 | [46] 0.221 | [47] 0.0135 | [48] 0.107 | [49] 0.189 | [50] 0.103 | [51] 0.105 | [52] 0.0991 | [53] 0.112 | [54] 0.181 | [55] 0.128 | [56] 0.119 | [57] 0.106 | [58] 0.106 | [59] 0.116 | [60] 0.262 | [61] 0.111 | [62] 0.00868 | [63] 0.114 | [64] 0.108 | [65] 0.104 | [66] 0.106 | [67] 0.0981 | [68] 0.11 | [69] 0.106 | [70] 0.148 | [71] 0.107 | [72] 0.105 | [73] 0.12 | [74] 0.105 | [75] 0.115 | [76] 0.0994 | [77] 0.115 | [78] 0.231 | [79] 0.102 | [80] 0.107 | [81] 0.111 | [82] 0.117 | [83] 0.0959 | [84] 0.231 | [85] 0.107 | [86] 0.0943 | [87] 0.108 | [88] 0.0995 | [89] 0.107

COC(=O)c1ccc(Cl)cc1NS(=O)(=O)c1ccc(OC)c(OC)c1
inactive: locus YAL013W, strain DEP1, hits give low values 1.01 | locus YBR229C, strain ROT2, hits give low values 0.976 | [26] 0.987 | [3] 1.04 | locus YEL061C, strain CIN8, hits give low values 1.01 | [6] 0.986 | [7] 1.02 | [44] 0.969 | locus YHR087W, strain rtc3, hits give low values 1.02 | locus YJL187C, strain SWE1, hits give low values 1 | locus YJR043C, strain POL32, hits give low values 0.978 | [8] 0.984 | locus YKL190W, strain CNB1, hits give low values 1.01 | locus YLR039C, strain RIC1, hits give low values 0.934 | locus YLR058C, strain SHM2 (second series), hits give low values 1.01 | locus YLR085C, strain ARP6, hits give low values 1.01 | locus YLR262C, strain YPT6, hits give low values 0.947 | locus YML094W, strain GIM5, hits give low values 1.03 | locus YMR219W, strain ESC1, hits give low values 1 | [9] 0.986 | [12] 0.996 | locus YNL298W, strain CLA4 (second series), hits give low values 0.989 | [90] 1 | locus YNR030W, strain Alg12, hits give low values 0.998 | [17] 0.966 | [18] 1.01 | locus YPR135W, strain CTF4, hits give low values 0.999

Nc1cc(=O)[nH]c(N)n1
inactive: [1] 1.01 | [2] 0.991 | [3] 0.978 | [4] 0.953 | [5] 1.01 | [10] 0.981 | [11] 0.984 | [13] 1.01 | [14] 0.987 | [15] 1.01 | [90] 1 | [16] 1.02 | [18] 1.01

CC(C)(C)c1ccc(C(=N)SC(C(=O)C(F)(F)F)c2ccccc2)cc1 (stereo not given)
inactive: [19] 0.987 | [20] 0.994 | [21] 0.994 | [22] 0.985 | [23] 0.994 | [24] 0.998 | [25] 0.989 | [26] 0.992 | [27] 0.987 | [28] 0.989 | [29] 0.916 | [30] 0.993 | [31] 0.986 | [32] 0.993 | [33] 0.865 | [34] 0.877 | [35] 0.942 | [36] 0.991 | [37] 0.982 | [38] 0.986 | [39] 0.884 | [40] 0.985 | [41] 0.894 | [42] 0.96 | [43] 0.887 | [45] 0.804 | [46] 0.766 | [47] 0.778 | [48] 0.992 | [49] 0.868 | [50] 1.02 | [51] 0.966 | [52] 0.995 | [53] 0.931 | [54] 0.859 | [55] 0.96 | [56] 0.951 | [57] 0.875 | [58] 0.986 | [59] 0.98 | [60] 0.901 | [61] 0.887 | [62] 0.89 | [63] 0.9 | [64] 0.983 | [65] 0.941 | [66] 0.993 | [67] 0.997 | [68] 0.884 | [69] 0.993 | [70] 0.863 | [71] 0.99 | [72] 0.989 | [73] 0.794 | [74] 0.994 | [75] 0.901 | [76] 0.885 | [77] 0.979 | [78] 0.938 | [79] 0.988 | [80] 0.872 | [81] 0.909 | [82] 0.905 | [83] 0.99 | [85] 0.995 | [86] 0.988 | [87] 0.977 | [88] 0.982 | [89] 0.985
active: [44] 0.471 | [84] 0.846
